The whole screen tested about 310,000 compounds, of which about 14,000 (4.5%) showed an effect of 50% or more. Effects have a minus sign here. The list comes from a sample in which strong results are over-represented; it also holds similar structures and randomly drawn compounds.
Biological target: human ether-à-go-go-related gene (hERG) potassium channel (human, UniProt Q12809)
Assay: primary screen, population patch clamp on CHO cells stably expressing hERG; higher = less effect of the substance
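Also: peak tail current of the secondary pulse compared with the same well before compound.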

Chain of human ether-à-go-go-related gene (hERG) potassium channel (Q12809 whole entry, looked up): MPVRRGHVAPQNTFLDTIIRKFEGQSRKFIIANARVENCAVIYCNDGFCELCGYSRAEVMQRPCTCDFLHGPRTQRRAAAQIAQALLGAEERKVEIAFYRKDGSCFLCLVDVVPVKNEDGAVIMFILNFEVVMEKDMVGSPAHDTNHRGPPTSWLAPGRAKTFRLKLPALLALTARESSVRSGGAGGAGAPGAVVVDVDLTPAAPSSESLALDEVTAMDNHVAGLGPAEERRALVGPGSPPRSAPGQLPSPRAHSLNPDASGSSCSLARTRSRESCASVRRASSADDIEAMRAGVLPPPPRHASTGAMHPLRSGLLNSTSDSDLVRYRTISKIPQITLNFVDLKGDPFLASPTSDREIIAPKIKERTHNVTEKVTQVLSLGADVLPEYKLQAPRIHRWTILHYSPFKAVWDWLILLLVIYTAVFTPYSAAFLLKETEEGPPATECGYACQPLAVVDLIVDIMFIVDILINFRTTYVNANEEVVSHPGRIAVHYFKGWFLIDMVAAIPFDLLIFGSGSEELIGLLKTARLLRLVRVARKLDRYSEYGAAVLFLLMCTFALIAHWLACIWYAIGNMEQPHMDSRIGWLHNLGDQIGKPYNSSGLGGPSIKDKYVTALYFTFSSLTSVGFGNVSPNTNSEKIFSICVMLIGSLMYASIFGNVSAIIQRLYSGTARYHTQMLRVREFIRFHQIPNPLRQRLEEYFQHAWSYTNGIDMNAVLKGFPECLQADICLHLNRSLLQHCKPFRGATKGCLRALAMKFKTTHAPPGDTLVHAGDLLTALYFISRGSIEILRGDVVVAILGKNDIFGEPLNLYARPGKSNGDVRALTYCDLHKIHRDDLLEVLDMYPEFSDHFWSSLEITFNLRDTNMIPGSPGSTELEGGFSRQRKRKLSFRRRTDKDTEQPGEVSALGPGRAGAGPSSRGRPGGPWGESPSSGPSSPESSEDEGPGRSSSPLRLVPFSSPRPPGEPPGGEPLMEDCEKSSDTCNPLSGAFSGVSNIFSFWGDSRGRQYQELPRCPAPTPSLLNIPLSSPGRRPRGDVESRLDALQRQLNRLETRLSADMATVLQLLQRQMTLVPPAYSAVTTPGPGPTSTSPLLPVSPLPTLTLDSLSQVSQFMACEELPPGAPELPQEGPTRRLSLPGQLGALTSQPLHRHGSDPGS

| Structure (SMILES) | hERG current change (%, negative = inhibition) at 10uM |
| --- | --- |
| Cc1cc(Cl)ccc1NC(=S)N1CCN(Cc2ccc3c(c2)OCO3)CC1 | 4.84% |
| O=C(CN1CCC(C(=O)c2ccc3c(c2)OCCO3)CC1)NCc1ccc(F)cc1 | -30.2% |
| CC(C)c1cc(CNC(=O)C2CCC(=O)N(CCc3ccc(Cl)cc3)C2)on1 (stereo not drawn) | -68.1% |
| Cc1cc(NC2CCCCC2)n2c(n1)nc1ccccc12 | -55.1% |
| COc1cc([N+](=O)[O-])ccc1NC(=O)Nc1nc2c(s1)CCCC2 | 11.7% |
| COc1ccc(CNCCc2cccc(F)c2)c2ccccc12.O=C(O)C(=O)O | -74% |
| CC1(c2nnc(Cc3ccccc3)o2)CC(c2ccccc2F)=NO1 (stereo not drawn) | -12.6% |
| O=C(NCCCNC(=O)c1cnccn1)c1ccc(Cl)c(Cl)c1 | -15.6% |
| CCC(CC)c1nnc(NC(=O)c2c(-c3ccccc3)noc2C)s1 | -9.78% |
| Cc1cccc(NC(=O)C2CCN(C(=O)c3ccc(F)cc3)CC2)n1 | -0.274% |
| COc1ccc(OCCOC(=O)c2ccc(F)c(S(=O)(=O)N3CCOCC3)c2)cc1 | -13.8% |
| CC(C)/C=C1\CCc2c([nH]c3ccccc23)C1=O | 9.91% |
| O=C(NCCSCc1ccc(Cl)cc1)c1cccs1 | -63.7% |
| Nc1nc(CSCCO)nc(Nc2ccc(F)cc2)n1 | 16.1% |
| CC(=O)N1N=C(c2cccc([N+](=O)[O-])c2)OC1c1ccc(Br)cc1 (stereo not drawn) | -7.59% |
| Nc1ccc(C(=O)OCC(=O)N2CCc3ccccc3C2)cc1[N+](=O)[O-] | -21.1% |
| CCOC(=O)c1ccc(-c2ccc3c(c2)CCC3)nc1C | 12.6% |
| CC(=O)c1cccc(OCC(O)CN2CCN(C(=O)c3ccco3)CC2)c1 (stereo not drawn) | -2.19% |
| Cl.Clc1ccc(SCCOCCN2CCc3ccccc3C2)cc1 | -53.7% |
| O=C(Nc1ccc(F)cc1)N1CCN(C/C=C/c2ccccc2)CC1 | -68.6% |
| C(=C\c1ccccc1)/CN1CCN(Cc2nc(Cc3ccccc3)no2)CC1 | -65.1% |
| CCOC(=O)c1cc(C(=O)n2cc(Cl)cn2)nn1C | 10.6% |
| CC(=O)Nc1ccc(OCC(O)CNC2CCCC2)cc1.Cl (stereo not drawn) | 6.24% |
| CCOC(=O)N1CCN(C(=O)C(NS(=O)(=O)c2cccc3nsnc23)c2ccccc2)CC1 (stereo not drawn) | -47.1% |

| Structure (SMILES) | hERG current change (%, negative = inhibition) at 10uM |
| --- | --- |
| O=C(C[n+]1cc(Br)cc2ccccc21)c1ccc(F)cc1.[Br-] | -41.6% |
| CCOC(=O)N1CCN(C(=O)/C(=C\c2ccc(SC)cc2)NC(=O)c2ccccc2)CC1 | -78.5% |
| CC(=O)N1CCOc2ccc(S(=O)(=O)NCCc3ccc(S(N)(=O)=O)cc3)cc21 | 12.2% |
| CCCN(c1ccccc1C(=O)O)S(=O)(=O)c1ccc2c(c1)n(C)c(=O)n2C | 19.8% |
| CN(C)CCCN(C(=O)c1ccc(S(=O)(=O)N(C)Cc2ccccc2)cc1)c1nc2cc3c(cc2s1)OCO3.Cl | -51.7% |
| Cc1cccc(N(CC(=O)NCCC2=CCCCC2)S(C)(=O)=O)c1C | -22.8% |
| COC(=O)c1cccc(S(=O)(=O)N2CCC(C)CC2)c1 | -4.23% |
| CCc1cc2c(=O)c(-c3nc(C)cs3)c(CCCC(=O)O)oc2cc1O | 29.7% |
| COc1cc(/C=N/Nc2nc(Nc3ccccc3)nc(N3CCOCC3)n2)ccc1OC(=O)c1ccco1 | 13.6% |
| CN1C(C(=O)NCc2ccco2)CC2Cn3c(nc4cc5ccccc5cc43)C21 (stereo not drawn) | -38.6% |
| O=C(CNC(=O)c1ccco1)OCc1ccc(C(=O)c2ccccc2)cc1 | -69.2% |
| Cc1cc(=O)n2c3ccccc3n(CC(O)CN3CCCC3)c2c1C#N (stereo not drawn) | -44.8% |
| O=C(CN1CCN(CC(=O)Nc2ccccn2)CC1)Nc1ccccn1 | -36% |
| COC(=O)CN1CCN(C(c2ccccc2)c2ccccc2)CC1 | 5% |
| N#Cc1ccc(NC(=O)N2CCC(c3nc4c(nnn4Cc4cccc(Cl)c4)c(=O)[nH]3)CC2)cc1 | 3.5% |
| COc1ccc(S(=O)(=O)N2CCOCC2)cc1NC(=O)c1sccc1C | -3.22% |
| COc1cccc(CC(=O)N2CCC(n3nccc3NC(=O)C3CCOC3)CC2)c1 (stereo not drawn) | 21.7% |
| OC1(c2cccc(C(F)(F)F)c2)CCN(Cc2nc(-c3cnccn3)no2)CC1 | -0.399% |
| N#C/C(=C\c1ccc(N2CCOCC2)c([N+](=O)[O-])c1)c1nc2ccccc2[nH]1 | -59.6% |
| CN1CCC(N(C)C(=S)NC(=O)c2cc(-c3cccc(Br)c3)nc3ccccc23)CC1 | -15.3% |
| Cc1sc2ncnc(NCc3ccco3)c2c1C | -16.3% |
| COCCN1CC(C(=O)NCc2ncccc2C)CCC1=O (stereo not drawn) | 22.6% |
| Fc1ccccc1CSc1nnc2ccc(-c3ccncc3)nn12 | -43.1% |
| Cc1cc(C)c(NC(=O)C2CCCN2CCO)c(C)c1 (stereo not drawn) | -14.5% |

| Structure (SMILES) | hERG current change (%, negative = inhibition) at 10uM |
| --- | --- |
| CC(C)CCNC(=O)NC(=O)CSc1nnc2ccccn12 | 15.6% |
| OCCC1CN(Cc2cccs2)CCN1Cc1ccccc1 (stereo not drawn) | -20.9% |
| Cc1cc(OCC(=O)NC2CCN(Cc3ccccc3)CC2)c2c(C)cc(=O)oc2c1 | -21.4% |
| [Cl-].c1ccc(C[n+]2cccc3c4ccccc4ccc32)cc1 | -15% |
| CCc1ccc(Nc2cc(C(=O)NCCCN3CCOCC3)c3ccccc3n2)cc1 | -35.5% |
| Cc1cccc(NC(=O)CC2NCCNC2=O)c1 (stereo not drawn) | 8.94% |
| CCOC(=O)N1CCN(CC(O)COC(CC)c2ccccc2)CC1.Cl (stereo not drawn) | -19.6% |
| Cc1ccc(N2C(=O)CC(N3CCc4ccccc43)C2=O)cc1Cl (stereo not drawn) | 15.6% |
| C=CCn1c(N)c(C(=O)NCc2cccnc2)sc1=S | -35.1% |
| COc1ccc(Cl)cc1NC(=O)NCC1CCN(C(=O)OC(C)(C)C)CC1 | 4.67% |
| CCOC(=O)c1ccc(CNC(=O)CSc2nnc(-c3ccncc3)o2)cc1 | -1.31% |
| CCn1c(NCc2cc(OC)ccc2OC)nc2ccccc21 | -22.8% |
| C=CCn1c(SCC(=O)Nc2cccc3ccccc23)nc(O)c(CC)c1=O | 3.7% |
| COc1ccc(N2C(=O)CCC(C(=O)N3CCC(C(N)=O)CC3)C2c2ccc(F)cc2)cc1 (stereo not drawn) | -2.18% |
| CC(C)n1cnnc1SCC(=O)Nc1cccc(S(=O)(=O)N(C)c2ccccc2)c1 | -12.4% |
| Cc1cc(OCCN2CCC(Cc3ccccc3)CC2)ccc1[N+](=O)[O-].O=C(O)C(=O)O | -79.1% |
| CCNS(=O)(=O)c1ccc(CCC(=O)NCc2cccnc2)cc1 | 16.8% |
| COc1ccc(F)cc1CN1CCN(CC(=O)N2CCc3ccccc32)CC1 | -48.1% |
| O=c1cc(-c2ccccc2)c2ccc(O)c(CN3CCCCC3)c2o1 | -8.89% |
| CC(C)c1ccc(OCCCCCN2CCOCC2)cc1.O=C(O)C(=O)O | -24.9% |
| CN(Cc1ccccc1)C(=O)c1ccccc1NC(=O)c1ccccc1 | -12.7% |
| CCN(CC)c1ccc(NC(=O)CN2CCN(c3ccccn3)CC2)cc1 | -2.86% |
| Cc1nnc(SCc2cc(=O)[nH]c(/N=C(\N)Nc3ccccc3Sc3ccccc3)n2)s1 | -11.1% |
| Cc1ccc(S(=O)(=O)NCCC(=O)N2CCN(Cc3ccccc3)CC2)cc1 | 11% |

| Structure (SMILES) | hERG current change (%, negative = inhibition) at 10uM |
| --- | --- |
| CCOC(=O)c1oc2ccccc2c1NC(=O)CN1CCOCC1 | 6.54% |
| CCOC(=O)c1cnc2c(cnn2C)c1NCCC#N | -7.43% |
| O=C(c1ccc(OC2CCN(C/C=C/c3ccccc3)CC2)cc1)N1CCCCC1 | -53.1% |
| O=[N+]([O-])c1ccc(C(O)CN2CCN(Cc3ccccc3)CC2)cc1 (stereo not drawn) | -73.4% |
| O=C(CC(C(=O)O)P(=O)(c1ccccc1)c1ccccc1)c1ccccc1 (stereo not drawn) | 24.3% |
| CCCCN(C(=O)c1ccc(S(=O)(=O)N2CCC(C)CC2)cc1)C1CCS(=O)(=O)C1 (stereo not drawn) | -53.2% |
| COc1cccc(CN2CCN(C3CCN(c4ccccc4F)CC3)CC2CCO)c1 (stereo not drawn) | -74.9% |
| CC(=O)COc1ccc2c(-c3cccc([N+](=O)[O-])c3)cc(=O)oc2c1 | -25.9% |
| CCN(CC)C(=O)COc1ccc(-c2ccccc2)cc1 | -36% |
| CCOc1ccc(N2C(=O)CC(NCCc3ccc(S(N)(=O)=O)cc3)C2=O)cc1 (stereo not drawn) | -22% |
| CC1=C(C(=O)OCc2ccccc2)C(c2ccc(-c3ccccc3)cc2)NC(=O)N1CCCCCC(=O)O (stereo not drawn) | -2.3% |
| COc1ccc(OC)c(C(c2nnnn2Cc2ccccc2)N2CCN(C)CC2)c1.Cl (stereo not drawn) | 3.17% |
| CCN(CC(=O)Nc1ccccc1OC)C(=O)c1ccc(NS(=O)(=O)c2ccc(C(C)=O)cc2)cc1 | 0.13% |
| CC(=O)N1CCN(Cc2nc3cc(NC(=O)Cn4nc(C)c5ccccc5c4=O)ccc3n2C)CC1 | 17.9% |
| Cc1ccc(NC(=O)[C@H](C)NC(=O)C2CCN(C(=O)[C@@H](N)CC(C)C)CC2)cc1.Cl | 7.29% |
| CN1CCC(N(C)C(=O)c2ccccc2Nc2ccc(SC(F)F)cc2)CC1 | -62.2% |
| O=C(CSc1nc(=O)n(CCCN2CCOCC2)c2c1CCCC2)Nc1cccc(Cl)c1 | -62.2% |
| Cc1ccc(-n2nnnc2SCC(=O)Nc2cccc(NC(=O)c3ccco3)c2)cc1C | -6.49% |
| Cl.OC(COc1ccccc1)CN1CCN(CC(O)COc2ccccc2)CC1 (stereo not drawn) | -61.7% |
| CC(C)C(c1nnnn1Cc1cccs1)N1CCN(c2ccccc2)CC1 (stereo not drawn) | 20% |
| CCN1CCCC1CN(Cc1cc2ccc(C)cc2[nH]c1=O)C(=S)Nc1cccc(OC)c1 (stereo not drawn) | -70.7% |
| COc1ccc(Nc2cc(C(=O)NCCCN3CCN(C)CC3)c3ccccc3n2)cc1OC | 1.49% |
| Cc1ccc(CN(C)Cc2cc(=O)oc3cc(C)c(Cl)cc23)cc1 | 14.9% |
| COCc1c(C(=O)N2CCN(c3ccc(C(F)(F)F)cn3)CC2)oc2ccccc12 | -23.7% |
